# Shown are actives, neighbours in structure and some others; about 1.1% of the full set was active somewhere.
# AmpC inh detg: qHTS Inhibitors of AmpC Beta-Lactamase (assay with detergent); P00811; AmpC hydrolysis of nitrocefin, absorbance 480 nm, 0.01% Triton; Potency, µM (titrated, usually from 114 µM), actives largely listed as inhibitors; 370,000 compounds, 0.041% hits; note: nearly all actives have a fitted effect of over 25% in size
# Target sequence (P00811 whole entry, looked up): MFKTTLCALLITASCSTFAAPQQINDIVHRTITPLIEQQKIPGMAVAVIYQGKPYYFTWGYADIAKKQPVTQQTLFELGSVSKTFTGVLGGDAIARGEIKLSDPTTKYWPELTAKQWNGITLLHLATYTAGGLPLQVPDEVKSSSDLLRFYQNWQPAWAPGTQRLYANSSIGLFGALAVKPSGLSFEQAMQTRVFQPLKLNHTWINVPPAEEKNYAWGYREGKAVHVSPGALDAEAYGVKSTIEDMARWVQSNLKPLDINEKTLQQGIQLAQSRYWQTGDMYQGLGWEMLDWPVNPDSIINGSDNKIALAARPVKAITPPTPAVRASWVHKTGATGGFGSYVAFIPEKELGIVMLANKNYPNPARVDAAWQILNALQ
#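 20 mM phosphate pH 7.0 + 0.01% (detergent screen) or 0.0001% Triton X-100; 5.3 nM AmpC reagent; cpd preinc 15 min RT; nitrocefin (800 uM stock) to start; A480 q20 s × 4 min; Activity was normalised to no-enzyme and no-compound control wells.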
# AmpC no deterg: qHTS Inhibitors of AmpC Beta-Lactamase (assay without detergent). AmpC nitrocefin hydrolysis, absorbance 480 nm, 0.0001% Triton. 330,000 compounds, 0.52% hits. P00811. Potency, µM (top dose mostly 57.1 µM), usual class: inhibitors; note: nearly all actives have a fitted effect of over 20% in size
#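 20 mM phosphate pH 7.0 + 0.01% (detergent screen) or 0.0001% Triton X-100; 5.3 nM AmpC reagent; cpd preinc 15 min RT; nitrocefin (800 uM stock) to start; A480 q20 s × 4 min; Activity was normalised to no-enzyme and no-compound control wells.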
# VACV Venus inh: qHTS for Stage-Specific Inhibitors of Vaccinia Orthopoxvirus: Venus Reporter Primary qHTS. 330,000 compounds, 0.46% hits. Vaccinia virus Venus reporter expression, fluorescence. Potency, µM (series often up to 36.5 µM), usual class: inhibitors; calls by dose curve; tested in A549 cells; note: nearly all actives have a fitted effect of over 30% in size
# Vaccinia mCherry: qHTS for Stage-Specific Inhibitors of Vaccinia Orthopoxvirus: mCherry Reporter Primary qHTS | 310,000 compounds, 0.63% hits | Vaccinia virus mCherry reporter infection, fluorescence | Potency, µM (highest dose often 36.5 µM), hits mostly inhibitors; calls by dose curve; tested in A549 cells; note: nearly all actives have a fitted effect of over 35% in size
# Numbers stand for hits; – = inactive; ? = inconclusive; · = not tested or not shown; ! = repeats disagree; [ ] = another dose, or the depositor's remark. Unless noted, calls come from the whole dose curve; as a rule, active = well fitted curve in the direction sought with a large enough effect; inconclusive = small, poorly fitted or top-dose-only effect, or another doubt; inactive = no such curve, though single readings can be large; an effect the other way counts as inactive or inconclusive.
SMILES,AmpC inh detg,AmpC no deterg,VACV Venus inh,Vaccinia mCherry
C[C@@H]1CN([C@H](C)CO)C(=O)c2cc(NC(=O)Nc3ccc(C(F)(F)F)cc3)ccc2O[C@H]1CN(C)Cc1ccc(Cl)c(Cl)c1,·,–,10µM,?
Cc1cc(O)c(C=O)c2c1C(=O)Oc1c(CO)c(O)c3c(c1O2)C(O)OC3=O (stereo not drawn),50µM,–,–,–
NC(=O)CN1CCN(C(=O)Nc2ccccc2)CC1,–,22.4µM,–,–
Cc1[nH]c2ccccc2c1/C=N\NC(=O)c1ccccc1Cl,·,·,–,–
COC(=O)c1cc(CNC(=O)c2cnsn2)cc(NC(=O)c2ccccc2OC)c1,·,·,–,–
O=C(Nc1ccc(-c2csc(Nc3ccccc3)n2)cc1)c1cccc(C(F)(F)F)c1,–,3.55µM,?,?
COC(=O)C1=C(C)OC(N)=C(C#N)C1c1cc2cc(C)ccc2nc1Cl (stereo not drawn),?,–,–,–
COc1ccc2c(c1)OC(C)CN(CCNC(=O)c1cc3cc(F)ccc3[nH]1)C2 (stereo not drawn),·,·,–,–
Cc1cccc2cc(CN(C(=O)c3ccc(-c4ccc(F)cc4)cc3)C3CC3)c(N3CCC(O)CC3)nc12,·,·,–,?
COc1ccc(S(=O)(=O)N2CCOCC2)cc1C(=O)NCC(c1ccco1)N1CCCC1 (stereo not drawn),–,–,·,·
Cc1ccccc1Nc1c(-c2ccccn2)nc2ccccn12,–,–,·,·
CN(C)c1ccc(/C=C/c2nc3ccccc3s2)cc1Cl,·,·,–,–
Cc1cc(C)nc(SCC(=O)Nc2ncc(Cc3cccc(Cl)c3)s2)n1,–,2.8µM,?,–
COCCN(C)C(=O)c1cnn(-c2nccc(-c3cc(C)sc3C)n2)c1C,·,·,–,–
Cc1snc(SCC(=O)c2ccc(Cl)cc2)c1C#N,?,–,·,·
CCOC(=O)c1ccc2c(c1)n(CC)c(/C=C/N(C)c1ccccc1)[n+]2CC,?,–,–,–
Cc1ccc(C2=NN(C(=O)CSc3nc4ncc(Cl)cc4[nH]3)C(c3ccco3)C2)cc1 (stereo not drawn),?,10µM,–,–
CC1=CC2C(C(O)CC3(C)C2CC(C)C32OCOC23COCO3)C2(C)C/C(=C\O)C(=O)C=C12 (stereo not drawn),·,·,13µM,?
CN(C)c1ccc(NC(=O)CSc2nc(N)c(C(=O)Nc3ccc(N(C)C)cc3)s2)cc1,–,–,4µM,4µM
COc1ccc(S(=O)(=O)Nc2ccc(C)cc2)cc1N(C)S(=O)(=O)c1ccc(Cl)cc1,–,–,17.8µM,?
Cc1ccn2c(Nc3ccccc3C)c(-c3ccccn3)nc2c1,–,–,?,7.9µM
O=C(N/N=C(/CC(=O)c1cccs1)C(F)(F)F)c1ccc(O)cc1,–,7.9µM,–,–
CS(=O)c1ccccc1COC(=O)Nc1ccc(Cl)cc1 (stereo not drawn),–,6.3µM,–,·
Cc1ccc(C(=O)CSc2nsc(C)c2C#N)cc1,–,0.25µM,–,·
CSc1nnc(CCNC(=O)c2ccccc2C(F)(F)F)n1-c1ccc(F)cc1,·,·,–,–
SMILES,AmpC inh detg,AmpC no deterg,VACV Venus inh,Vaccinia mCherry
COc1cccc(CN(C)C(=O)c2cnn(-c3nccc(-c4ccc5c(c4)OCO5)n3)c2C)c1,·,·,–,–
Cc1ccc(-c2nc(CS(=O)(=O)CC(=O)N3CCCCCC3)c(C)o2)cc1,–,6.3µM,?,?
O=C(NCC1CCC2(CCN(Cc3cccc(-c4ccco4)c3)CC2)O1)c1ccccc1 (stereo not drawn),·,·,–,–
CCCCNC(=O)c1ccccc1C(=O)NCCCC,–,1.1µM,·,·
CCN1CCN(Cc2ccc(NC(=O)c3cc(NC(=O)c4cc(C)on4)cc(OC)c3)cc2C(F)(F)F)CC1,–,–,?,–
O=c1c(C/C=C/c2ccccc2)c(O)ccn1CCc1c[nH]c2ccccc12,–,–[2.29 µM],–,–
CCCCCCCCCCOC(=O)Cn1c(COc2ccccc2OC)[n+](C)c2ccccc21,–,–,14.1µM,?
Cc1ccc(C(C)C)c(OCC(O)CN2CCN(c3ccccc3F)CC2)c1 (stereo not drawn),–,·,–,–
O=C(N/N=C\c1cccc(Cl)c1)c1ccc(Cn2cc(Br)c([N+](=O)[O-])n2)o1,–,–,–,–
CCCc1nc2ccccc2c(C(=O)OC(C)C(=O)NCc2ccc3c(c2)OCO3)c1CC (stereo not drawn),–,–,10µM,?
COc1cc2c(cc1NC(=O)CSc1nc3ccccc3[nH]1)oc1ccccc12,–,7.94µM,–,?
CCn1c(CCCNC(=O)c2ccc(F)cc2)nc2ccccc21,?,35µM,–,–
CN(C)CCNC(=O)/C(=C/c1ccc(-c2ccc(Cl)cc2)o1)NC(=O)c1ccccc1,–,–,?,–
CC1=NNC(=O)/C1=C\c1cn(-c2ccccc2)nc1-c1ccccc1,–,–,10µM,10µM
Cc1cccc(N=C2NC(=O)/C(=C/c3cccn3C)S2)c1C,–,–,–,–
COc1ccc(C[C@H]2CN3C(=NC[C@H]3Cc3ccccc3)N2CCNC(=O)c2ccc(C)c(Br)c2)cc1,–,–,14µM,?
COC(=O)c1cc(CNC(=O)c2ccccc2OC)cc(NC(=O)c2ccccc2F)c1,·,·,–,–
Cc1ccc(OCCn2c(NC(=O)c3ccco3)nc3ccccc32)cc1,–,20µM,?,?
O=C(CSc1nnc(-c2ccc(OC(F)F)cc2)o1)N1CCOCC1,–,–,?,16µM
COc1ccc(CC(N)c2csc(NC(=O)Nc3cccc(C(F)(F)F)c3)n2)cc1 (stereo not drawn),·,·,14µM,?
Cc1cccc(NC(=O)c2cc(Cl)ccc2[N+](=O)[O-])c1,–,–,?,6.3µM
O=C1C(=C(c2ccccc2)N2CCOCC2)Cc2ccccc21,·,·,11µM,?
CCS(=O)(=O)CCSc1nc(C)cc(C)c1C#N,–,–,–,–
COc1cccc(CNC(=O)c2c(OC)cc(=O)n3c2CCN(C(=O)C2CC24CCCCC4)CC3)c1 (stereo not drawn),·,·,–,–
C/C(=N\NC(=O)c1ccccc1Cl)c1ccccn1,–,–,?,?
COc1ccc(-n2nnnc2S(=O)(=O)Cc2ccc(C(=O)O)cc2)cc1,–,–,·,·
C[C@H]1[C@H](C)CC[C@]2(C(=O)O)CC[C@]3(C)C(=CC[C@@H]4[C@@]5(C)C[C@@H](O)[C@H](O)C(C)(C)[C@@H]5CC[C@]43C)[C@H]12,–,–,12.6µM,?
Cc1cccc(NC(=S)N=Nc2c(O)[nH]c3ccccc23)c1,?,32µM,?,–
CCCn1c(NC(=O)c2ccc(Cl)c(S(=O)(=O)N3CCCC3)c2)nc2ccccc21,?,–,25.1µM,11.2µM

# Screens: PubChem BioAssay, National Center for Advancing Translational Sciences (NCATS)
